# In PubChem BioAssay (NCI):
# This is part of a sample that, as a whole, favours compounds with a hit. Of some 83,000 tested, about 20% had one in any assay.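 A percent growth of 40 corresponds to 60% growth inhibition; 0 means no net growth; -100 means all cells died. Active threshold: below 10.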 Unmarked numbers belong to inactive results. Activity calls are given as the source filed them.
# Assays:
# Test in all cases: NCI-60 one-dose screen, 48 h (100 = growth as untreated, 0 = no growth, -100 = all killed)
# Settings in all cases: 10 µM
# DU-145 prostate = system: DU-145 prostate
# K-562 leukemia = system: K-562 leukemia
# MALME-3M melanoma = system: MALME-3M melanoma
# MDA-MB-231 breast = system: MDA-MB-231 breast
# RXF 393 renal = system: RXF 393 renal
# SF-268 CNS = system: SF-268 CNS
# SF-295 CNS = system: SF-295 CNS
# SF-539 CNS = system: SF-539 CNS
# UACC-257 melanoma = system: UACC-257 melanoma
# M14 melanoma = system: M14 melanoma
Compound,growth (DU-145 prostate),growth (K-562 leukemia),growth (MALME-3M melanoma),growth (MDA-MB-231 breast),growth (RXF 393 renal),growth (SF-268 CNS),growth (SF-295 CNS),growth (SF-539 CNS),growth (UACC-257 melanoma),growth (M14 melanoma)
NC1CCC(Nc2nc(NCc3ccc(-c4cccs4)nc3)c3ncn(C4CCCC4)c3n2)CC1 (stereo not given),8.83% (active),-6% (active),-74.7% (active),-0.601% (active),-50% (active),-5.75% (active),0.906% (active),-56.7% (active),-74.6% (active),-80.6% (active)
COc1ccc(S(=O)(=O)Nc2cc(/C=C\c3cc(OC)c(OC)c(OC)c3)ccc2OC)cc1,-12.8% (active),11.1%,50%,7.83% (active),16.4%,9.24% (active),13%,-13% (active),47.7%,8.41% (active)
O=C(CSc1nnc(-c2ccc(Cl)cc2)o1)c1ccccc1,101%,102%,112%,95.2%,99.9%,101%,100%,91.4%,98.9%,108%
Nc1ccc(C2=CC(c3ccc(Cl)cc3)N3C=CSC3=N2)cc1 (stereo not given),-44.6% (active),3.22% (active),-82.8% (active),-14.4% (active),-93.1% (active),-41.9% (active),-0.33% (active),-55.8% (active),-78.1% (active),-71.1% (active)
O=C(Nc1cccc(Cl)c1)OCC(COC(=O)Nc1cccc(Cl)c1)(COC(=O)Nc1cccc(Cl)c1)[N+](=O)[O-],44.2%,26.4%,59%,40.3%,57.1%,35.4%,20.8%,59.5%,52.3%,24.4%
COc1cc(-c2cc(/C=C/C(C)=O)[nH]n2)cc(OC)c1OC,77%,46.6%,67.5%,78.8%,89.4%,82.4%,76%,93.4%,79.9%,84.9%
COc1ccc(-c2nsc3c2NC(=O)CC3c2cccc(Cl)c2)cc1 (stereo not given),23.7%,10.4%,26.2%,51.6%,-1.29% (active),57.2%,5.03% (active),-14.1% (active),45%,19.2%
CC(C)C(C)C(N)C(=O)O (stereo not given),105%,90.8%,95.9%,125%,108%,107%,117%,101%,108%,94.1%
CCOC(=O)CSC(=S)SCC(=O)OCC,107%,95.6%,98%,118%,109%,113%,103%,94.1%,82.8%,97.9%
S=c1c2ncccc2c(-c2ccccn2)nn1Cc1ccccn1,111%,95.6%,89.6%,112%,114%,108%,96%,99.7%,95.6%,89.9%
O=[N+]([O-])c1cc2ncccc2c2ncccc12,89.7%,49.3%,72.8%,60.6%,92.4%,91.5%,134%,93.6%,90.5%,84.5%
CCc1nn2c(-c3cc(OC)c(OC)c(OC)c3)c(-c3cc(OC)c(OC)c(OC)c3)nc2s1,88.1%,85.7%,47.5%,58.9%,38.8%,45.9%,61.4%,59.6%,108%,89.5%
CN1/C(=C\C(I)C(I)C2=[N+](C)c3ccccc3C2(C)C)C(C)(C)c2ccccc21 (stereo not given),25.2%,7.4% (active),10.9%,12.2%,36.3%,24%,-18.2% (active),18.6%,-11.8% (active),20.3%
O=C(CCCC(=O)N/N=C/c1cc(Cl)ccc1O)N/N=C\c1cc(Cl)ccc1O,42.9%,13.9%,31.2%,37.5%,39.2%,26.4%,-5.9% (active),14.1%,-1.55% (active),12.9%
CCC1(C)OC(=O)NC1=O (stereo not given),111%,91.7%,106%,109%,121%,103%,103%,99.1%,90.9%,97.2%
O=C(Nc1ccc(Oc2ccc(Nc3nc4ccccc4s3)cc2)cc1)Nc1ccc(Cl)c(Cl)c1,39.1%,21.9%,47.9%,22.8%,56.5%,35.9%,17.8%,50.9%,61.3%,26.3%
O=[N+]([O-])c1ccc(Br)o1,101%,106%,104%,107%,106%,95.9%,98.8%,98.6%,110%,104%
O=S(=O)(NC1c2ccccc2Oc2ccccc21)c1cc(Cl)ccc1Cl,113%,89.8%,102%,97.4%,93.1%,99.1%,101%,98.2%,102%,98.9%
CC1(CO)CCCC12OCCO2 (stereo not given),117%,100%,113%,104%,100%,110%,82.3%,96.2%,99.8%,106%
Nc1c(CNCc2nnn(Cc3ccccc3)c2N)nnn1Cc1ccccc1,107%,93.6%,79.9%,108%,99.7%,103%,101%,95.6%,103%,98.5%
COc1cccc(C(=O)N(c2ccc(F)c(F)c2)C(C(=O)NC(C)(C)C)c2cc3c(C)cc(C)cc3nc2Cl)c1 (stereo not given),75.5%,55.8%,95%,47.4%,72.3%,64.7%,54%,79.4%,79.6%,64.9%
CC(=O)Oc1c(C)c(C)c2c(c1C)CCC(C)(CC(=O)OCCCCCCCCCCC[P+](c1ccccc1)(c1ccccc1)c1ccccc1)O2 (stereo not given),-71.5% (active),-33.9% (active),-66.3% (active),-88.9% (active),-89.5% (active),-72.3% (active),-79.8% (active),-93.6% (active),-80.5% (active),-87.5% (active)
CCOC(=O)c1ccc(NC(=O)Nc2nncs2)cc1,-18% (active),7.79% (active),22.2%,14.8%,-15.2% (active),29.3%,-39.9% (active),14.6%,67.9%,4.02% (active)
N#Cc1ccc(-n2cnc(NC(=O)[C@H]3CCN(C#N)C3)c2)cc1,29.7%,17.8%,-14.1% (active),14.8%,-54.8% (active),29.9%,42%,-9.26% (active),42.3%,29.1%
CCCc1ccnc(NS(=O)(=O)c2ccc(N)cc2)n1,117%,54.7%,67.1%,81.9%,102%,95.6%,95.9%,71.8%,43.4%,95.8%
CCc1ccc(Nc2cc(C)nc3nc(C)nn23)cc1,29.5%,-24.3% (active),-90.2% (active),-58.3% (active),-66.5% (active),37.8%,33.1%,0.337% (active),-84.8% (active),-93.6% (active)
COc1ccc2nc(C)cc(Nc3ccc(Cl)cc3)c2c1,102%,97.9%,114%,115%,118%,103%,108%,104%,99.4%,100%
Cc1ccc([P+](Cc2ccc([N+](=O)[O-])cc2)(c2ccc(C)cc2)c2ccc(C)cc2)cc1,78.3%,11.2%,-15% (active),41.6%,67.2%,54.2%,45.2%,69%,-14.6% (active),19%
